Values joined by “and” are separate entries in the source; they are usually repeats but may differ in a detail not shown here. Equal values may be shown once. About 79,000 compounds went through this panel and 15% of them were active in at least one assay; those are over-represented in the sample as a whole. The source holds several records for some structures; these can differ, active in one and inactive in another. Active and inactive are the calls of the source. Rule as the data show it: active = growth inhibition above about 70%; inactive = the rest.
Assay: NCI Yeast Anticancer Drug Screen. Data for the cln2 rad14 strain (AID 165);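 also: 0% = growth equal to vehicle treated cultures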
Settings: S. cerevisiae cln2 rad14 strain, at 50.0 µM, stronger effect = higher value
Method in brief: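 cln2 rad14 yeast strain; compound exposure; growth inhibition read vs vehicle controls.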

SMILES	growth inhibition
CC(=O)OCC(OC(C)=O)C(OC(C)=O)C(OC(C)=O)C(C=NN(C(C)=O)S(=O)(=O)c1ccc(/C=C2\NC(=O)N(C)C2=O)cc1)OC(C)=O (stereo not given)	12.8% (inactive) and 33.5% (inactive)
O=C(O)C1C2OC(C(Br)C2Br)C1C(=O)O (stereo not given)	71.8% (active) and 12.1% (inactive)
COc1cc2c(c(OC)c1OC)-c1ccc(OC)c(=O)cc1C([N+](C)(C)C)CC2 (stereo not given)	-0.65% (inactive) and -11.1% (inactive)
Cc1ccc2ccccc2[n+]1C	-36.9% (inactive) and 1.2% (inactive)
COc1ccc(C(O)C(NCCO)c2ccc(OC)cc2)cc1 (stereo not given)	-37.6% (inactive) and -16.8% (inactive)
C/C=C(\C)c1cc(=O)c2c(C)cc3c(c2o1)C(=O)c1c(O)c(C2CC(C)(N(C)C)C(O)C(C)O2)cc(C2CC(N(C)C)C(O)C(C)O2)c1C3=O (stereo not given)	3.4% (inactive) and 25.8% (inactive)
CCOC(=O)c1ccc(N=[N+]([O-])c2ccc(C(=O)OCC)cc2)cc1	-6% (inactive) and -3.25% (inactive)
C[N+](C)(C)CCOC(=O)c1ccccc1CBr	40.9% (inactive) and 97.7% (active)
CC(=O)OCC1OC(n2cnc3c(N)ncnc32)C(OC(C)=O)C1OC(C)=O (stereo not given)	14.2% (inactive) and 11.4% (inactive)
CC(=O)/C=C/C1=C(C)CCCC1(C)C	-14.7% (inactive) and 8.05% (inactive)
COc1ccc2c(=O)c(C)c(-c3ccccc3)oc2c1CN(C)C	9.8% (inactive) and -0.05% (inactive)
Oc1ccccc1-c1nc2ccccc2o1	-6.75% (inactive) and 1.4% (inactive)
Cc1cn(C2CC(CCCO)C(CO)O2)c(=O)[nH]c1=O (stereo not given)	-2.8% (inactive) and 16.1% (inactive)
N#CC1OC1c1cccc[n+]1[O-] (stereo not given)	-45.9% (inactive) and -29.5% (inactive)
O=C(CCCCCCCCC(=O)NCC1(c2ccccc2)CCN(Cc2ccccc2)CC1)NCC1(c2ccccc2)CCN(Cc2ccccc2)CC1	-11.4% (inactive) and 2.2% (inactive)
CCCCc1ccc(OC2OC(COC(C)=O)C(OC(C)=O)C(OC(C)=O)C2OC(C)=O)cc1 (stereo not given)	-4.35% (inactive) and 17.6% (inactive)
S=c1nc[nH]c2ccccc12	-98.9% (inactive) and -0.05% (inactive)
OC1COCOC1C1OCOCC1O (stereo not given)	-18.2% (inactive) and -29% (inactive)
OCC(O)C(O)C(O)C(O)[C@@H](O)c1nc2ccccc2[nH]1 (stereo not given in full)	-34.5% (inactive) and -16.2% (inactive)
CC(CC(=O)O)C(C(=O)O)C(=O)O (stereo not given)	-32.2% (inactive) and 0.4% (inactive)

SMILES	growth inhibition
C/C(=N\NS(C)(=O)=O)C(C)(C)C	-5.35% (inactive) and 6.5% (inactive)
COc1cc2c(cc1OC)C(=O)C1COC(=O)C1C2 (stereo not given)	-11.9% (inactive) and 5.05% (inactive)
Nc1cc(S(=O)(=O)O)ccc1Cl	10.1% (inactive) and -43.9% (inactive)
COc1ccc(COC(=O)NCC(=O)NC(C)C(=O)NC(Cc2ccccc2)C(=O)OCc2ccccc2)cc1 (stereo not given)	-21.1% (inactive) and -17.6% (inactive)
NCC1CCC(CN)CC1 (stereo not given)	-5.15% (inactive) and 12.1% (inactive)
CCCCCC(Br)C(Br)CC(Br)C(Br)CCCCCCCC(=O)c1ccc2ccccc2c1O (stereo not given)	8.05% (inactive) and -2.25% (inactive)
O=c1[nH]c(SCc2ccccc2[N+](=O)[O-])nc2nc[nH]c12	-12.7% (inactive) and 23.1% (inactive)
OC1CCN2Cc3ccccc3N=C12 (stereo not given)	4.5% (inactive) and 15.8% (inactive)
C=CC/C(=N\OS(=O)(=O)O)SC1OC(CO)C(O)C(O)C1O (stereo not given)	13.4% (inactive) and 7.4% (inactive)
CCc1ccc(N)cc1	-5.55% (inactive) and -28.5% (inactive)
CC(O)(c1cccc(Cl)c1)C(c1ccccc1)c1ccccn1 (stereo not given)	19.8% (inactive) and 92.2% (active)
C1=C(c2cccc3ccccc23)CCCC1	-0.1% (inactive) and 8.1% (inactive)
Cn1c(=O)c(Br)cn(C2OC(CO)C3OC32)c1=O (stereo not given)	-19.4% (inactive) and -15.4% (inactive)
NC1CCCCCCC1	-4.2% (inactive) and 1% (inactive)
O=C(NS(=O)(=O)c1ccccc1)OCc1ccccc1	-22.2% (inactive) and -31.8% (inactive)
CCCCOc1ccc2nc3cc(Cl)ccc3c(Cl)c2n1	5.7% (inactive) and 17.4% (inactive)
N/N=C(/C(=O)c1ccccc1)c1ccccc1	11.6% (inactive) and -56% (inactive)
CC(=O)OC(COC(=O)c1ccccc1)C(OC(C)=O)C(OC(C)=O)C(COC(=O)c1ccccc1)OC(C)=O (stereo not given)	-18.9% (inactive) and -21.4% (inactive)
CCOC(=O)CNC(=O)c1ccccc1	-8% (inactive) and -13.8% (inactive)
CCCCN(CCCC)CCCN	-11.6% (inactive) and 9.8% (inactive)

— PubChem BioAssay (NCI)
